# From PubChem BioAssay AID624405 (Broad Institute, 2012)
# Among all 1,900 compounds or so, about 250 (13%) were called active. Inconclusive results (about 4%) are left out.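 Rule for the calls: active = fitted curve reaches 40% rescue activity at or below the top valid dose, in every test run; inconclusive = test runs disagree, some active and some inactive; inactive = every run misses the threshold or moves the wrong way.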 A selection follows. Results with a measured potency or affinity are listed apart.
# Assay: suppressors of statin myotoxicity in myotubes, dose response, cell-based, C2C12 myotubes, ATP luminescence, cherry pick (AID 624405);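 note: myotubes are challenged with simvastatin at 10 µM to lower ATP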
# Settings: C2C12 myotubes + simvastatin, 48 h, scaled: DMSO wells 0, geranylgeraniol wells 100; series mostly up to 19.5 µM
row,Structure (SMILES),outcome
1,O=C(O)c1ccc(C(=O)c2ccc3c(c2)C(=O)N(Cc2ccco2)C3=O)cc1,inactive
2,Cc1noc(C)c1S(=O)(=O)Nc1ccc2c(c1)C(=O)N([C@H](C)CO)C[C@H](C)[C@@H](CN(C)C(=O)Nc1cccc3ccccc13)O2,inactive
3,COc1ccc(C#Cc2cnc3c(c2)C(=O)N([C@@H](C)CO)C[C@H](C)[C@H](CN(C)C(=O)Nc2cccc(OC)c2)O3)cc1,inactive
4,C[C@H](CO)N1C[C@H](C)[C@@H](CN(C)Cc2ccc(C(=O)Nc3ccccc3N)cc2)Oc2ccc(NC(=O)Nc3cccc4ccccc34)cc2C1=O,inactive
5,COc1ccc(NC(=O)Nc2ccc3c(c2)C(=O)N([C@@H](C)CO)C[C@H](C)[C@H](CN(C)Cc2ccc(C(F)(F)F)cc2)OCCCC[C@@H](C)O3)cc1,inactive
6,COc1ccc(N=Cc2sc(O)c3ccccc23)cc1,inactive
7,C[C@@H]1CN([C@H](C)CO)C(=O)c2cc(C3=CCCCC3)cnc2O[C@H]1CN(C)Cc1ccccc1F,inactive
8,Cn1c(CCN2CCCCC2)nc2cc(NC(=O)Nc3ccccc3)ccc21,inactive
9,CC(C(=O)N1CCCc2ccccc21)N1C(=O)c2ccccc2C1=O (stereo unspecified),inactive
10,CCN(CC)C(=O)c1ccc(NS(=O)(=O)c2ccccc2)cc1,inactive
11,NNC(=O)COc1cccc2cccnc12,inactive
12,O=c1[nH]c(Nc2ccccc2Cl)cc2ccccc12,inactive
13,CC(C)(C)C(=O)COC(=O)CNC(=O)c1ccc(Oc2ccccc2)cc1,inactive
14,Cc1ccc(S(=O)(=O)Nc2ccc3c(c2)CC(=O)N([C@@H](C)CO)C[C@@H](C)[C@@H](CN(C)Cc2ccc(Cl)c(Cl)c2)O3)cc1,inactive
15,C[C@@H]1CN([C@H](C)CO)C(=O)Cc2cc(N(C)C)ccc2O[C@@H]1CN(C)Cc1ccc(Cl)c(Cl)c1,inactive
16,Cc1ccc(S(=O)(=O)Nc2ccc3c(c2)CC(=O)N([C@@H](C)CO)C[C@@H](C)[C@H](CN(C)Cc2ccc(Cl)c(Cl)c2)O3)cc1,inactive
17,C[C@@H]1CN([C@H](C)CO)C(=O)Cc2cc(NS(C)(=O)=O)ccc2O[C@@H]1CN(C)Cc1ccc(Cl)c(Cl)c1,inactive
18,C[C@@H]1CN([C@H](C)CO)C(=O)Cc2cc(NS(=O)(=O)c3ccc(Cl)cc3)ccc2O[C@H]1CN(C)Cc1ccc(Cl)c(Cl)c1,inactive
19,Cc1ccc(S(=O)(=O)Nc2ccc3c(c2)CC(=O)N([C@H](C)CO)C[C@@H](C)[C@@H](CN(C)Cc2ccc(Cl)c(Cl)c2)O3)cc1,inactive
20,C[C@H]1CN([C@@H](C)CO)C(=O)Cc2cc(N(C)C)ccc2O[C@@H]1CN(C)Cc1ccc(Cl)c(Cl)c1,inactive
21,Cc1ccc(S(=O)(=O)Nc2ccc3c(c2)CC(=O)N([C@H](C)CO)C[C@@H](C)[C@H](CN(C)Cc2ccc(Cl)c(Cl)c2)O3)cc1,inactive
